{
  "source": "ChEMBL document CHEMBL3988442",
  "about": "“University of Dundee, Small-Polar-MMV Screening Library” (2021)",
  "data": [
    {"biological_target": "T1, Aspartate--tRNA(Asp/Asn) ligase (Mycobacterium tuberculosis (strain ATCC 25618 / H37Rv)) (UniProt P9WFW3)", "T1 sequence (whole entry)": "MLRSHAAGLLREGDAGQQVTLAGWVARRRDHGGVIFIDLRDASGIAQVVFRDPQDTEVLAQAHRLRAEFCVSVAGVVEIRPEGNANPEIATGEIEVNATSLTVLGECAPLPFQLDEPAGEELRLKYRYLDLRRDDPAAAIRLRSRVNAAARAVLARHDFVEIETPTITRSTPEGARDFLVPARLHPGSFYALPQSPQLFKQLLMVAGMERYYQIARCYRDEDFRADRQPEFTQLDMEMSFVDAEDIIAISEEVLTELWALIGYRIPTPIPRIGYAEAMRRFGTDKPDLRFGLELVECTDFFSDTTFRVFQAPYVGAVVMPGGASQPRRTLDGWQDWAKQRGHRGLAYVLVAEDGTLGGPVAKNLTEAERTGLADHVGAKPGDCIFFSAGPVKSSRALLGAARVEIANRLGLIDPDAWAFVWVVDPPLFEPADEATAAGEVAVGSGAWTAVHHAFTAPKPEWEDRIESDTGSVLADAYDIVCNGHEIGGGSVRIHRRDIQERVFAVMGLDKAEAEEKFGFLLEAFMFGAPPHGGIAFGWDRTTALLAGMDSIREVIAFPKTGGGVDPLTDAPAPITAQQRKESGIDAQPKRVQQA", "assay": "Assay for Asp RNA synthetase-1 from Mycobacterium tuberculosis", "assay_type": "functional", "design": "scale not given: direction of the effect not stated beside the values", "details": "30 µM", "units": {"Percent Effect": "%"}, "values": [
      {"compound": "Cc1cccc(C2(CNC(=O)CCN3C(=O)CCC3=O)CCCC2)c1", "Percent Effect": -4.05},
      {"compound": "CNc1nc2c(s1)C(c1cccc(F)c1F)CC(=O)N2", "note": "(stereo not given)", "Percent Effect": 34.5},
      {"compound": "COCCNC(=O)C[C@@H]1COC[C@H]2CN(C(=O)c3cnccn3)C[C@@H]12", "Percent Effect": -8.37},
      {"compound": "CC(NC(=O)N1CCC(n2cncn2)CC1)c1ccc(F)cc1F", "note": "(stereo not given)", "Percent Effect": -3.4},
      {"compound": "CC(C)c1cc(NCC(O)c2ccc(F)cc2)n2nccc2n1", "note": "(stereo not given)", "Percent Effect": -1.84},
      {"compound": "CC(=O)N1CCN(S(=O)(=O)c2ccc(C)c(F)c2)CC1", "Percent Effect": -1.95},
      {"compound": "CNC(=O)C(C)(C)NC(=O)c1cc(OCC2CCC2)cc(C(=O)OC)c1", "Percent Effect": 9.31},
      {"compound": "CCS(=O)(=O)N(C)C1CCN(C(=O)c2cccc(Cl)c2)CC1", "Percent Effect": -0.493},
      {"compound": "CCN1CCN(C2CCN(Cc3nnc(C(C)(C)C)o3)CC2)C1=O", "Percent Effect": -1.73},
      {"compound": "O=C(NC1CCCN(c2ncccn2)C1)c1ccoc1", "note": "(stereo not given)", "Percent Effect": -4.64},
      {"compound": "CCOCC(=O)N1C[C@@H](O)[C@H](N(C)Cc2ccc(OC)cc2)C1", "Percent Effect": -0.849},
      {"compound": "CC(C)(C)C(O)CN1CCN(C(=O)c2cccc3ncccc23)CC1", "note": "(stereo not given)", "Percent Effect": 0.278},
      {"compound": "CC(C)(CO)NC(=O)C1CCC(=O)N(Cc2ccc(Cl)cc2)C1", "note": "(stereo not given)", "Percent Effect": -3.12},
      {"compound": "COc1cccc(S(=O)(=O)N2CCn3cnc(COCC4CC4)c3C2)c1", "Percent Effect": 6.08},
      {"compound": "Cc1nn(C)c(C)c1C(C)NC(=O)Nc1cccnc1N1CCCC1", "note": "(stereo not given)", "Percent Effect": -3.63},
      {"compound": "CC(C)c1ncc2c(n1)CN(Cc1nc(Cc3ccccc3)no1)CC2", "Percent Effect": -4.05},
      {"compound": "O=C(c1ccnnc1)N1C[C@@H]2CC[C@H](Oc3cccc(F)c3)[C@@H]2C1", "Percent Effect": 3.77},
      {"compound": "COCCC1COC2(CCN(C(=O)c3ccco3)CC2)C1", "note": "(stereo not given)", "Percent Effect": -0.368},
      {"compound": "Cc1noc(C(C)N2CCN(CC(=O)N3CCOCC3)CC2)n1", "note": "(stereo not given)", "Percent Effect": -8.27},
      {"compound": "CCn1cc(NC(=O)NCC(C)O)cn1", "note": "(stereo not given)", "Percent Effect": -3.08},
      {"compound": "CCN1CCN(C(=O)c2cnn(-c3ccccc3Cl)c2)CC1", "Percent Effect": 0.83},
      {"compound": "O=C(NCCC(=O)N1CCCCCC1)c1c(O)cc(F)cc1F", "Percent Effect": -0.98},
      {"compound": "Cc1nn(C)c(N(C)C)c1CNCc1cccc(OCCN(C)C)c1", "Percent Effect": -1.92},
      {"compound": "Cn1cc(CN2C[C@@H]3CN(Cc4ccoc4)CCO[C@@H]3C2)cn1", "Percent Effect": 3.69},
      {"compound": "COc1ccccc1CC(=O)NS(C)(=O)=O", "Percent Effect": -7.77},
      {"compound": "CC(C)n1ccnc1C1CCN(Cc2ccc(Cl)s2)CC1", "Percent Effect": 4.1},
      {"compound": "CN(Cc1cccs1)C(=O)CS(=O)(=O)Cc1ccc(Cl)c(Cl)c1", "Percent Effect": 3.86},
      {"compound": "Cc1csc(NC(=O)CN(C)CC2CCCN2c2cccnn2)n1", "note": "(stereo not given)", "Percent Effect": 3.48},
      {"compound": "CC(C)CN1CCC2(C=C(C(=O)N3CCCC3)c3ccccc32)CC1", "Percent Effect": 0.582},
      {"compound": "Cc1cccnc1CN(C)CC1(O)CCCN(CC2CCCCC2)C1=O", "note": "(stereo not given)", "Percent Effect": -0.871},
      {"compound": "COc1ccc(OCCc2sc(C3(O)CCCNCC3)nc2C)cc1", "note": "(stereo not given)", "Percent Effect": -5.55},
      {"compound": "O=C(c1cc(Cl)c2c(c1)OCCO2)N1CCCC(n2cncn2)C1", "note": "(stereo not given)", "Percent Effect": -7.78},
      {"compound": "Cc1nc(C2CCCN(C(=O)c3cnn(C(C)(C)C)c3)C2)no1", "note": "(stereo not given)", "Percent Effect": -4.47},
      {"compound": "CSc1ccccc1CN1CCCn2nc(CNC(=O)N(C)C)cc2C1", "Percent Effect": 2.53},
      {"compound": "Cc1cc(NC(=O)N(CC2CCOC2)C2CC2)no1", "note": "(stereo not given)", "Percent Effect": -10.9},
      {"compound": "CCC1CCCCN1C(=O)c1ccc2[nH]nnc2c1", "note": "(stereo not given)", "Percent Effect": 6.94},
      {"compound": "CCN(CC)CCNC(=O)c1ccn(COc2cc(C)cc(C)c2)n1", "Percent Effect": -3.4},
      {"compound": "CN(Cc1ccsc1)C(=O)c1cccc(F)c1", "Percent Effect": -5.62},
      {"compound": "Cc1[nH]ncc1C(=O)N1CCN(CC(O)C(C)(C)C)CC1", "note": "(stereo not given)", "Percent Effect": 0.878},
      {"compound": "CN(C)c1ncnc2c1CCN(CC1CCCC1)CC2", "Percent Effect": -1.05}
    ]},
    {"biological_target": "Shiga toxin 2 (Escherichia coli O157:H7) (UniProt P09385+P09386)", "assay": "E. coli 0.157:H7 Shiga Toxin SOP - stx2 screening assay", "assay_type": "functional", "design": "scale not given: direction of the effect not stated beside the values", "details": "30 µM", "units": {"Percent Effect": "%"}, "values": [
      {"compound": "Cc1cccc(C2(CNC(=O)CCN3C(=O)CCC3=O)CCCC2)c1", "Percent Effect": 9.87},
      {"compound": "CNc1nc2c(s1)C(c1cccc(F)c1F)CC(=O)N2", "note": "(stereo not given)", "Percent Effect": 3.28},
      {"compound": "COCCNC(=O)C[C@@H]1COC[C@H]2CN(C(=O)c3cnccn3)C[C@@H]12", "Percent Effect": -20.7},
      {"compound": "CC(NC(=O)N1CCC(n2cncn2)CC1)c1ccc(F)cc1F", "note": "(stereo not given)", "Percent Effect": 7.64},
      {"compound": "CC(C)c1cc(NCC(O)c2ccc(F)cc2)n2nccc2n1", "note": "(stereo not given)", "Percent Effect": 7.39},
      {"compound": "CC(=O)N1CCN(S(=O)(=O)c2ccc(C)c(F)c2)CC1", "Percent Effect": -12.2},
      {"compound": "CNC(=O)C(C)(C)NC(=O)c1cc(OCC2CCC2)cc(C(=O)OC)c1", "Percent Effect": 7.4},
      {"compound": "CCS(=O)(=O)N(C)C1CCN(C(=O)c2cccc(Cl)c2)CC1", "Percent Effect": 14.8},
      {"compound": "CCN1CCN(C2CCN(Cc3nnc(C(C)(C)C)o3)CC2)C1=O", "Percent Effect": 25.7},
      {"compound": "O=C(NC1CCCN(c2ncccn2)C1)c1ccoc1", "note": "(stereo not given)", "Percent Effect": -14.5},
      {"compound": "CCOCC(=O)N1C[C@@H](O)[C@H](N(C)Cc2ccc(OC)cc2)C1", "Percent Effect": 14.7},
      {"compound": "CC(C)(C)C(O)CN1CCN(C(=O)c2cccc3ncccc23)CC1", "note": "(stereo not given)", "Percent Effect": -208},
      {"compound": "CC(C)(CO)NC(=O)C1CCC(=O)N(Cc2ccc(Cl)cc2)C1", "note": "(stereo not given)", "Percent Effect": 0.664},
      {"compound": "COc1cccc(S(=O)(=O)N2CCn3cnc(COCC4CC4)c3C2)c1", "Percent Effect": 1.15},
      {"compound": "Cc1nn(C)c(C)c1C(C)NC(=O)Nc1cccnc1N1CCCC1", "note": "(stereo not given)", "Percent Effect": 10.7},
      {"compound": "CC(C)c1ncc2c(n1)CN(Cc1nc(Cc3ccccc3)no1)CC2", "Percent Effect": -0.282},
      {"compound": "O=C(c1ccnnc1)N1C[C@@H]2CC[C@H](Oc3cccc(F)c3)[C@@H]2C1", "Percent Effect": -5.52},
      {"compound": "COCCC1COC2(CCN(C(=O)c3ccco3)CC2)C1", "note": "(stereo not given)", "Percent Effect": -2.25},
      {"compound": "Cc1noc(C(C)N2CCN(CC(=O)N3CCOCC3)CC2)n1", "note": "(stereo not given)", "Percent Effect": -0.00886},
      {"compound": "CCn1cc(NC(=O)NCC(C)O)cn1", "note": "(stereo not given)", "Percent Effect": 3.43},
      {"compound": "CCN1CCN(C(=O)c2cnn(-c3ccccc3Cl)c2)CC1", "Percent Effect": 16.9},
      {"compound": "O=C(NCCC(=O)N1CCCCCC1)c1c(O)cc(F)cc1F", "Percent Effect": -11.1},
      {"compound": "Cc1nn(C)c(N(C)C)c1CNCc1cccc(OCCN(C)C)c1", "Percent Effect": 27.4},
      {"compound": "Cn1cc(CN2C[C@@H]3CN(Cc4ccoc4)CCO[C@@H]3C2)cn1", "Percent Effect": -1.85},
      {"compound": "COc1ccccc1CC(=O)NS(C)(=O)=O", "Percent Effect": 0.472},
      {"compound": "CC(C)n1ccnc1C1CCN(Cc2ccc(Cl)s2)CC1", "Percent Effect": -48.4},
      {"compound": "CN(Cc1cccs1)C(=O)CS(=O)(=O)Cc1ccc(Cl)c(Cl)c1", "Percent Effect": 0.473},
      {"compound": "Cc1csc(NC(=O)CN(C)CC2CCCN2c2cccnn2)n1", "note": "(stereo not given)", "Percent Effect": -23.1},
      {"compound": "CC(C)CN1CCC2(C=C(C(=O)N3CCCC3)c3ccccc32)CC1", "Percent Effect": -8.02},
      {"compound": "Cc1cccnc1CN(C)CC1(O)CCCN(CC2CCCCC2)C1=O", "note": "(stereo not given)", "Percent Effect": 2.24},
      {"compound": "COc1ccc(OCCc2sc(C3(O)CCCNCC3)nc2C)cc1", "note": "(stereo not given)", "Percent Effect": -52},
      {"compound": "O=C(c1cc(Cl)c2c(c1)OCCO2)N1CCCC(n2cncn2)C1", "note": "(stereo not given)", "Percent Effect": 10.4},
      {"compound": "Cc1nc(C2CCCN(C(=O)c3cnn(C(C)(C)C)c3)C2)no1", "note": "(stereo not given)", "Percent Effect": -34.6},
      {"compound": "CSc1ccccc1CN1CCCn2nc(CNC(=O)N(C)C)cc2C1", "Percent Effect": -34.2},
      {"compound": "Cc1cc(NC(=O)N(CC2CCOC2)C2CC2)no1", "note": "(stereo not given)", "Percent Effect": -2.82},
      {"compound": "CCC1CCCCN1C(=O)c1ccc2[nH]nnc2c1", "note": "(stereo not given)", "Percent Effect": -3.51},
      {"compound": "CCN(CC)CCNC(=O)c1ccn(COc2cc(C)cc(C)c2)n1", "Percent Effect": -48.5},
      {"compound": "CN(Cc1ccsc1)C(=O)c1cccc(F)c1", "Percent Effect": -0.747},
      {"compound": "Cc1[nH]ncc1C(=O)N1CCN(CC(O)C(C)(C)C)CC1", "note": "(stereo not given)", "Percent Effect": 0.313},
      {"compound": "CN(C)c1ncnc2c1CCN(CC1CCCC1)CC2", "Percent Effect": -5.38}
    ]}
  ]
}
